Five compounds from PubChem BioAssay can be followed below.

Usually inhibition stands for the relative decrease from the control value, in per cent.

The structures appear in SMILES notation. Inconclusive results are not listed. The source made the active and inactive calls.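 Rule for the calls, unless noted: active = GFP response, as percent of the DMSO control, above the screen-wide mean plus 3 SD, about 139; inconclusive = no response measured because the compound's own fluorescence interfered; inactive = the rest.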

Assay [1] is described as follows: rapamycin-like changes in RPL19A-GFP expression – cell-based, S. cerevisiae, multiplex flow cytometry, primary screen (AID 1862; in the data active = percent of DMSO control GFP below about 86%;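 note: lower values mimic rapamycin by blocking the RPL19A rise seen in DMSO cells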). The settings on record: S. cerevisiae RPL19A-GFP strain, flow cytometry fluorescence, 3 h; at 10 µM; stronger effect = lower value. (Flow cytometry measures light scatter and fluorescence of single cells or particles in a stream.)
A short description of assay [2]: TOR pathway GLN3 branch reporter MEP2-GFP changes – S. cerevisiae, multiplex flow cytometry, primary screen (AID 1867).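 Note: median GFP channel fluorescence of barcode-gated MEP2-GFP cells measured by flow cytometry.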 The settings on record: S. cerevisiae MEP2-GFP strain, 3 h, at 10 µM, stronger effect = higher value, 100% means same as DMSO wells.
Assay [3] is described as follows: TOR pathway RTG branch CIT2 reporter changes – S. cerevisiae, GFP fusion, multiplex flow cytometry, primary screen (AID 1870;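 active = percent response above a set limit, the screen-wide mean plus 3 SD, cut at about 130% in these data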;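 note: barcoded CIT2-GFP strain pooled with four other GFP strains with rapamycin as positive control; median GFP fluorescence per well over plate mean of DMSO wells so 100% = DMSO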). As to conditions: S. cerevisiae CIT2-GFP expression, 3 h, at 10 µM, stronger effect = higher value.
Assay [4] is described as follows: TOR pathway LAP4-GFP level changes – S. cerevisiae, multiplex flow cytometry, primary screen (AID 1873;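 active = GFP signal, as percent of the solvent control, above the screen mean plus 3 SD, about 149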). The settings on record: S. cerevisiae LAP4-GFP expression, 3 h, at 10 µM, stronger effect = higher value.
Assay [5] can be described thus: yeast AGP1-GFP level changes, GLN3 branch – cell-based, multiplex flow cytometry, S. cerevisiae, primary screen (AID 1887;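 active = GFP signal above the screen-wide mean plus 3 SD, that is over about 124.5% of the solvent control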;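 note: AGP1-GFP fusion strain of S. cerevisiae within a five-strain barcoded multiplex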). The settings on record: 3 h, at 10 µM, stronger effect = higher value.
The nature of assay [6]: reduced mouse 2C T cell binding to pMHC/ICAM-1 vesicles – MLPCN validation set, flow cytometry, LFA-1/ICAM-1 modulator project, pilot screen (AID 2523;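 active = response below a set limit, under 55% cells CD8-positive and vesicle-bound, and CD8 cells' 90th-percentile brightness under 279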;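 for vesicle binding response: mean PE anti-B7-1 fluorescence of CD8+ cells relative to row control; 100% = QL9-loaded vesicles with DMSO vehicle in the same plate row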). The settings on record: 2C mouse CD8+ T cells, at 7 µM, stronger effect = lower value; double positive events: measured here: CD8+/vesicle+ event percentage.
Assay [7] concerns the target Integrin beta-1 (Homo sapiens) + Integrin alpha-4 (Homo sapiens) (UniProt P13612+P05556). Description: alpha4beta1 integrin LIBS antibody binding reduction – U937 cells, HUTS-21 mAb, flow cytometry, validation set, VLA-4 allosteric modulator project, pilot screen (AID 2674;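 active = inhibition above 50%, about 3 SD of the validation set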;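 note: antibody binding induced by the VLA-4 ligand LDV present at three times its Kd; 0% = LDV ligand with antibody and no compound and 100% = antibody without LDV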). As to conditions: HUTS-21 LIBS mAb binding, at 6.7 µM, stronger effect = higher value, binding induced by LDV ligand.

Assay [8] in a line: calorie-restriction mimetic ROS inhibitors, yeast – validation compound set, pilot screen (AID 2706;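 active = superoxide response below 65% of plate, a cut near 3 SD across the whole screen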;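 note: yeast exposed to compound for one week at 30 degrees C before staining; 100% = mean of all compound wells on the same plate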). The settings on record: S. cerevisiae aging, superoxide DHE fluorescence; at 10 µM, stronger effect = lower value.
Assay [9] concerns the target Beta-adrenergic receptor kinase 1 (Homo sapiens) (UniProt P25098). Description: GRK2 binders displacing RNA aptamer, biochemical, validation, human GRK2, bead flow cytometry (AID 488806;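 active = aptamer binding inhibition above 30%, about 3 SD of noise from non-fluorescent compounds; inactive = inhibition at or below 30%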). As to conditions: bead-bound GRK2, FAM-aptamer displacement, at 10 µM, stronger effect = higher value.
Assay [10] deals with AP-2 complex subunit beta (Homo sapiens) (UniProt P63010). Description: beta-arrestin/AP2 interaction blockers – biochemical, validation set, GST-AP2 beads, flow cytometry, pilot screen (AID 504541;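 active = inhibition above 54%, about 3 SD of non-fluorescent compounds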;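 note: AP2 carries R879A mutation and is captured from E. coli lysate; bead-bound FITC arrestin peptide fluorescence measuring arrestin peptide binding to AP2; 0% = DMSO wells and 100% = excess unlabeled arrestin peptide control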). As to conditions: FITC arrestin peptide, at 10 µM, stronger effect = higher value, AP2 beta2 appendage fragment, R879A mutant.
Sequence of AP-2 complex subunit beta (Homo sapiens) (P63010 whole entry, looked up, the tested form may be a part, one chain of several): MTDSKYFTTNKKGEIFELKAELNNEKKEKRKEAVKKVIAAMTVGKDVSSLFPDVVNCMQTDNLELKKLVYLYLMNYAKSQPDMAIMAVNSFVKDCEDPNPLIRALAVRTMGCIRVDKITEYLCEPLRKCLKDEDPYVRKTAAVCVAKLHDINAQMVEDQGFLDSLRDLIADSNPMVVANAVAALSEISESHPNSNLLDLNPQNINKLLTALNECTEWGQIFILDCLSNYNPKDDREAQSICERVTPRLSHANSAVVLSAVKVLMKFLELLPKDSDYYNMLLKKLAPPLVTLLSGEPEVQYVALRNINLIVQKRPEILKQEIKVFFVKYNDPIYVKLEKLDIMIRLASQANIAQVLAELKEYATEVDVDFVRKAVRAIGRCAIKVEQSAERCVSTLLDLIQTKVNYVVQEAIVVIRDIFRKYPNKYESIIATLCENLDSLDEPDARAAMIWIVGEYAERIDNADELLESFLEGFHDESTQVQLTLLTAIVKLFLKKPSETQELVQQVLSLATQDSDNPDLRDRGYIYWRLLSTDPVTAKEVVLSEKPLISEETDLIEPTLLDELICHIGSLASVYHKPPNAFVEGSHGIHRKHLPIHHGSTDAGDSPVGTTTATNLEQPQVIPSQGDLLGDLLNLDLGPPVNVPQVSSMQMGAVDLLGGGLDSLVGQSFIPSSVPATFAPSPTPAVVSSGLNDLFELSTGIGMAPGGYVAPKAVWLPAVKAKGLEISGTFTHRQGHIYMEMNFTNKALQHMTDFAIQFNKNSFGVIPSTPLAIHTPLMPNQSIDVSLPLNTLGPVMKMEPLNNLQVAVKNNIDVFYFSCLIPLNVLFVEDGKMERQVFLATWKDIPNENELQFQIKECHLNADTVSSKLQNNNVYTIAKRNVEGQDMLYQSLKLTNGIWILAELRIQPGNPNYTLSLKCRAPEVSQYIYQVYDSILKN
The nature of assay [11]: cytosolic pH regulators acting via V-ATPase – S. cerevisiae, pHLuorin, HTS validation (AID 504600; in the data active = response above about 15%;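 note: plate controls were DMSO for no effect and reference compound for full effect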). As to conditions: V-ATPase proton transport, at 10 µM, stronger effect = higher value.
Assay [12] deals with anti-desmoglein-3 scFv antibody binding to human DSG3. Description: blockers of pathogenic pemphigus antibody–desmoglein-3 binding – biochemical, validation compound set, bead-based, flow cytometry, pilot screen (AID 588368;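 active = binding below the plate cutoff, the plate median minus 3 SD, with a reading above zero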;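 note: signal is the median channel fluorescence of bead-bound GFP antibody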). As to conditions: Protein G beads, DSG3-Fc, scFv-GFP binding, at 10 µM, stronger effect = lower value.
A short description of assay [13]: Nile Red efflux blockade in pump-expressing yeast – validation compound set, multiplex, phenotypic, pilot screen (AID 588506;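 active = efflux inhibition above 0.42, the validation set average plus 4 SD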;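 note: Nile Red retained in cells so higher fluorescence means more efflux inhibition; 0 = negative control wells and 1 = enniatin B 25 µM full block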). As to conditions: S. cerevisiae pump-expressing triplex, Nile Red efflux flow cytometry; at 10 µM; stronger effect = higher value; the pumps come from Candida albicans.
Assay [14] has as its target ATP-binding cassette sub-family B member 6 (Homo sapiens) (UniProt Q9NP58). The assay is described as follows: blockers of ABCB6-driven porphyrin uptake – K562-ABCB6 cells, flow cytometry, validation set, pilot screen (AID 588550;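 active = inhibition above the screen-wide mean plus 3 SD, about 51%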;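 note: 0% = DMSO wells and 100% = benzethonium chloride 70 µM positive control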). The settings on record: K562-ABCB6 porphyrin accumulation, 1 h, at 10 µM, stronger effect = higher value.
The nature of assay [15]: AML differentiation inducers, ER-HoxA9 marrow cells – cell-based, GFP/MAC1 double positive, flow cytometry, validation set, primary screen (AID 588685;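 active = differentiation response of at least 50%, scaled between solvent and reference control, from cells with both markers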;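 note: compound exposure lasts four days before antibody staining and flow analysis; 0% = DMSO wells and 100% = 5 µM fulvestrant positive control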). As to conditions: stronger effect = higher value, normalized: vehicle 0, fulvestrant 100.

Sequence of Beta-adrenergic receptor kinase 1 (Homo sapiens) (P25098 whole entry, looked up): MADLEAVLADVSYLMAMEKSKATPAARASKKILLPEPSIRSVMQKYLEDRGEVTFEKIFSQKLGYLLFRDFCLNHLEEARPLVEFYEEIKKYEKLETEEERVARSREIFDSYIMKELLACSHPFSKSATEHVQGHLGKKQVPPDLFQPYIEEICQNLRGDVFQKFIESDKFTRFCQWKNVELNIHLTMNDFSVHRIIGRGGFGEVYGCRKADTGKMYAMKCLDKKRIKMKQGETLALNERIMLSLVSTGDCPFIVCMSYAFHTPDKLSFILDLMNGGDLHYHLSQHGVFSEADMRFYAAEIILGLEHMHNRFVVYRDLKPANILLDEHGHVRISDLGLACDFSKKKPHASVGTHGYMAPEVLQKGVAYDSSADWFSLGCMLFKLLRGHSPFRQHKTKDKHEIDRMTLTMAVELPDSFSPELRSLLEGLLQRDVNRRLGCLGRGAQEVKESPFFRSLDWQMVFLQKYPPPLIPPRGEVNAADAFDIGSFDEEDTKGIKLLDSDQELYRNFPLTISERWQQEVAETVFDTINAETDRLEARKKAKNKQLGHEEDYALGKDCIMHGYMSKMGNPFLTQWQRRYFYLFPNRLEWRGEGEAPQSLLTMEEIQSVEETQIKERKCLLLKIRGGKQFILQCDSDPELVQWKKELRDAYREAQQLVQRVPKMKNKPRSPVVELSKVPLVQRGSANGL
Sequence of ATP-binding cassette sub-family B member 6 (Homo sapiens) (Q9NP58 whole entry, looked up): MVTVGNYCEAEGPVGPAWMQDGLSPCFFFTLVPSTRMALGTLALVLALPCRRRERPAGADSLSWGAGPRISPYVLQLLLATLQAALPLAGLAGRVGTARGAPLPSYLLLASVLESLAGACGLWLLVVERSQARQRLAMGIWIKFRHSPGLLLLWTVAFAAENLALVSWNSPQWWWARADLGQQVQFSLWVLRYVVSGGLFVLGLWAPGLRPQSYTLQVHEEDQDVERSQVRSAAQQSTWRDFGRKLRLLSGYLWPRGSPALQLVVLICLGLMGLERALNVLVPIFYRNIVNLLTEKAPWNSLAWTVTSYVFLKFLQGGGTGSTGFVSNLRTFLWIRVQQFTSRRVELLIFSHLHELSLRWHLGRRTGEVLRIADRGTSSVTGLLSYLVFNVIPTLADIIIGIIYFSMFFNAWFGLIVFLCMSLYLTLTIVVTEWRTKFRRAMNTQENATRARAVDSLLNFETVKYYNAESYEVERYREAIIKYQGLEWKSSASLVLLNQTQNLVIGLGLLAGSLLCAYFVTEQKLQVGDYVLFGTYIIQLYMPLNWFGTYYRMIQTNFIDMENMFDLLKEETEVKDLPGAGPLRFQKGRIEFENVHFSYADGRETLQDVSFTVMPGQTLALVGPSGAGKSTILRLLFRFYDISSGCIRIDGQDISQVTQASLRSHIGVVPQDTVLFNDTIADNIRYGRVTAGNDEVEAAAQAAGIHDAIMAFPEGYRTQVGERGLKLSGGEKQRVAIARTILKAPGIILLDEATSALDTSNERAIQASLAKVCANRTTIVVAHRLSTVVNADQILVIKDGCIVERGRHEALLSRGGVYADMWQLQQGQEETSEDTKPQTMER
Sequence of Integrin beta-1 (Homo sapiens) + Integrin alpha-4 (Homo sapiens) (P05556 whole entry, looked up): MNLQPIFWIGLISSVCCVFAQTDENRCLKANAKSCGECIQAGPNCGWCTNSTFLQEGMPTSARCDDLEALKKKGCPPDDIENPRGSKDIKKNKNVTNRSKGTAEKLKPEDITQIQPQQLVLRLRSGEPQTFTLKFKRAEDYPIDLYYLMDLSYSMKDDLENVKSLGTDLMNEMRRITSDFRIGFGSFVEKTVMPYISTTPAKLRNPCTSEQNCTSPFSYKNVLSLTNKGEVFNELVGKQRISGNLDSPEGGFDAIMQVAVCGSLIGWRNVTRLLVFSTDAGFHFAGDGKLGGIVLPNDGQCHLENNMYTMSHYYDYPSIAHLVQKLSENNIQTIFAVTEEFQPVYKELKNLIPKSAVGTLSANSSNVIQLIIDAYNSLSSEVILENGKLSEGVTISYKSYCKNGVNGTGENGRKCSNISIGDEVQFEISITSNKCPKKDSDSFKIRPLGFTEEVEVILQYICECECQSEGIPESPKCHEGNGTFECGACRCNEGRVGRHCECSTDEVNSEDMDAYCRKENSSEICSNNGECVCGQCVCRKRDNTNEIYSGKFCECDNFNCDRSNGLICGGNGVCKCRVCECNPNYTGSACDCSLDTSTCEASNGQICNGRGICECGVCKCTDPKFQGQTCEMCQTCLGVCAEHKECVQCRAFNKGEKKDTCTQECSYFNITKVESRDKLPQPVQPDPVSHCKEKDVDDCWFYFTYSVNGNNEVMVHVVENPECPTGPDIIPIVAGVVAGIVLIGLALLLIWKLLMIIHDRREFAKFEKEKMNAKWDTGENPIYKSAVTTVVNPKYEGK
Sequence of Integrin beta-1 (Homo sapiens) + Integrin alpha-4 (Homo sapiens) (P13612 whole entry, looked up): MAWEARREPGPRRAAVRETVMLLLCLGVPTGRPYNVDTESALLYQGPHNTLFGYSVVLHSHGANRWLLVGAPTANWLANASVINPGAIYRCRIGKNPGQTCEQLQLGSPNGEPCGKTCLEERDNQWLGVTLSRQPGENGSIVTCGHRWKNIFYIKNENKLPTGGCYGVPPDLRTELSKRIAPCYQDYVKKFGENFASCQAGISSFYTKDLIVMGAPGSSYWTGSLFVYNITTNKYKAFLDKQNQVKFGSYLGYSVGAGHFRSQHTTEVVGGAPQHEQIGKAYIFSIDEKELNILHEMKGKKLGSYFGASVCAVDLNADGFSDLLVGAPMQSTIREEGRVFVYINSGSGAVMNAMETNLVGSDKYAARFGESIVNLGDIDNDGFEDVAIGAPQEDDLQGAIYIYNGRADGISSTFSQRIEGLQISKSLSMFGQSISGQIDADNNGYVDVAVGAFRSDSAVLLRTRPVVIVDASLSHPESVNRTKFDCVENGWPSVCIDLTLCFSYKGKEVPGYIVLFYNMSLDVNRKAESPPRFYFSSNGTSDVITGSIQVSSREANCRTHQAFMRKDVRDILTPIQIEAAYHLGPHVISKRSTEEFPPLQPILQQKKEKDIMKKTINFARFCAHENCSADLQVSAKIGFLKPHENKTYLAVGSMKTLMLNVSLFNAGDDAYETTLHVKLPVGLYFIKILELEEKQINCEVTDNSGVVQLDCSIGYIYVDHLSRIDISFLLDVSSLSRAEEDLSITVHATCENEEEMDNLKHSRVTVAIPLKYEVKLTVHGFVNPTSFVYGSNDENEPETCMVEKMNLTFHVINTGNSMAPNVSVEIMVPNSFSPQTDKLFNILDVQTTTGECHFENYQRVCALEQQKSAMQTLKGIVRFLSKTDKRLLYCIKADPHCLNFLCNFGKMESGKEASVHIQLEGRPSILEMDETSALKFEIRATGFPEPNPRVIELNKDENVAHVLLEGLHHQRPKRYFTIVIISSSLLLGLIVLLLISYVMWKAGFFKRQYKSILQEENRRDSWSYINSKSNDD

For the compound `C/C(=N\N=C1\NC(=O)C(CC(=O)Nc2ccc(Cl)cc2)S1)c1ccco1` (stereo not given), in [1], the percent of DMSO control GFP was 105% (inactive). Also, the GFP response vs DMSO in assay [2] is 101% (inactive); in assay [4], 91.3% (inactive). The percent response of DMSO control in [3] is 104% (inactive). Also, in assay [5], the GFP response, % of DMSO is 99.1% (inactive). The same compound came in with a double positive events in [6] of 54.2%. The vesicle binding response in [6] is 112% (inactive). Also, the inhibition in assay [7] was -17% (inactive); in [10], 3.65% (inactive); in [14] it was 8% (inactive). For the same compound, the superoxide response (% of plate) in assay [8] is 101% (inactive). Also, the aptamer binding inhibition in assay [9] was 16% (inactive). The response in assay [11] was -0.13% (inactive). Also, the binding (% of control) in assay [12] is 94.4% (inactive). In addition, in assay [13], the efflux inhibition (fraction of control) was 0.22 (inactive). In addition, the differentiation response in assay [15] was 0% (inactive).

For `CC(C)CCOCC(=O)Nc1cccc(C(=O)O)c1`, the percent of DMSO control GFP in [1] was 99.5% (inactive). Moreover, the GFP response vs DMSO in assay [2] is 107% (inactive); in [4], 95.4% (inactive). Moreover, in assay [3], the percent response of DMSO control was 98.8% (inactive). In addition, the GFP response, % of DMSO in assay [5] is 99.7% (inactive). In [6], this compound returned a double positive events of 59.8%. Besides, the vesicle binding response in assay [6] was 174% (inactive). The inhibition is 10.9% (inactive) in assay [7], 41.3% (inactive) in assay [10] and 3% (inactive) in [14]. For the same compound, in assay [8], the superoxide response (% of plate) was 110% (inactive). In [9], the aptamer binding inhibition was 1% (inactive). For the same compound, in assay [11], the response was -5.9% (inactive). For the same compound, in assay [12], the binding (% of control) was 103% (inactive). Further, the efflux inhibition (fraction of control) in assay [13] was -0.12 (inactive). Further, the differentiation response in assay [15] is 11.1% (inactive).

For the compound `COc1ccc2cc(CCC(C)=O)ccc2c1`, the percent of DMSO control GFP in assay [1] was 101% (inactive). The GFP response vs DMSO in assay [2] is 103% (inactive); in [4], 101% (inactive). Also, in [3], the percent response of DMSO control was 93% (inactive). The GFP response, % of DMSO in assay [5] was 85.2% (inactive). Besides, in [6], the double positive events was 55.4%. Moreover, the vesicle binding response in assay [6] was 150% (inactive). For the same compound, the inhibition is 2.56% (inactive) in assay [7], -2.69% (inactive) in [10] and 4% (inactive) in assay [14]. Besides, the superoxide response (% of plate) in assay [8] is 86.7% (inactive). In assay [9], the aptamer binding inhibition is 2% (inactive). For the same compound, in [11], the response was -0.19% (inactive). The binding (% of control) in assay [12] is 108% (inactive). In [13], the efflux inhibition (fraction of control) is 0.63 (active). In assay [15], the differentiation response was 0% (inactive).

Regarding `O=[N+]([O-])c1cc(/C=N/n2cnnc2)ccc1N1CCCC1`, the percent of DMSO control GFP in [1] was 100% (inactive). Besides, the figures for the GFP response vs DMSO in assay [2] and in assay [4] were 99.9% (inactive) and 95.4% (inactive), respectively. For the same compound, the percent response of DMSO control in [3] was 97.9% (inactive). The GFP response, % of DMSO in assay [5] was 101% (inactive). In addition, in assay [6], the double positive events was determined as 60.8%. For the same compound, in assay [6], the vesicle binding response was 182% (inactive). In addition, the inhibition in assay [7] was 10.9% (inactive); in [10], 5.45% (inactive); in assay [14], 3% (inactive). The superoxide response (% of plate) in assay [8] is 105% (inactive). Besides, in assay [9], the aptamer binding inhibition was 6% (inactive). For the same compound, the response in [11] is -0.97% (inactive). Further, the binding (% of control) in [12] was 96.4% (inactive). Further, the efflux inhibition (fraction of control) in [13] is -0.43 (inactive). Further, the differentiation response in assay [15] was -8.27% (inactive).

As to `COCCOC(=O)c1c(C)oc2ccc(OCc3cc(C(=O)OC)oc3C)cc12`, the percent of DMSO control GFP in assay [1] is 97.6% (inactive). The GFP response vs DMSO in [2] was 102% (inactive); in [4], 101% (inactive). Also, the percent response of DMSO control in assay [3] is 93.9% (inactive). Also, in assay [5], the GFP response, % of DMSO is 98.1% (inactive). In addition, in assay [6], the double positive events is 52.6%. Further, the vesicle binding response in assay [6] was 202% (inactive). Moreover, the inhibition in assay [7] is 10.9% (inactive); in assay [10], -4.42% (inactive); in assay [14] it was 4% (inactive). Also, in [8], the superoxide response (% of plate) is 93.4% (inactive). In assay [9], the aptamer binding inhibition is 0% (inactive). Also, in [11], the response was 26.8% (active). In assay [12], the binding (% of control) is 98.7% (inactive). Moreover, in assay [13], the efflux inhibition (fraction of control) is 0.06 (inactive). Further, the differentiation response in [15] was -11.5% (inactive).
